Screening results as filed in PubChem.
hcDAF-12 act – activators of H. contortus DAF-12 nuclear receptor; HEK293 hcDAF-12 lit1-tk-luc reporter, luminescence; 0% DMSO, 100% Δ7-dafachronic acid; activation, % at 6.8 µM; actives 1.4% (n = 370,000); AID 652067;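 active means activation above the mean of all tested compounds plus 3 SD, cut at about 5.5% in these data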;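 further: 100% = response to 3 µM Δ7-dafachronic acid high control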
AHR act – human AHR activation | P35869 | AHR-responsive luciferase reporter cells, luminescence | activation, % at 5 µM | actives 2.5% (n = 320,000) | AID 2796; in the data active means activation above about 47%;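 further: 0% = vehicle wells and 100% = reference agonist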
DAX1 inh-1 – NR0B1 (DAX1) inhibition; inhibition, % at 6.75 µM; HEK293 Gal4-DAX1 luciferase reporter, luminescence; actives 0.99% (n = 340,000); P51843; AID 504766;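 active means inhibition above the mean over all tested compounds plus 3 SD, cut at about 4.2% in these data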;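 further: 0% = DAX1-transfected cells with DMSO and 100% = empty-vector control cells with DMSO; inhibition shows as a rise in luminescence from relieved DAX1 repression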
hgDAF12 agonist – hgDAF-12 agonism, primary luciferase screen; HEK293 GAL4-hgDAF12 UAS-luciferase reporter, agonist luminescence; normalized to butyrate control; activation, % at 6.8 µM; actives 1.8% (n = 370,000); AID 687014;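 active means activation above a cutoff set at the mean of all screened compounds plus 3 SD, cut at about 10% in these data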;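 further: 0% = DMSO wells and 100% = sodium butyrate wells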
ssDAF-12 act – activators of S. stercoralis DAF-12 nuclear receptor; actives 1% (n = 370,000); AID 652126; HEK293 ssDAF-12/GRIP1 lit1-tk-luc reporter, luminescence; % of 3 µM dafachronic acid response; activation, % at 6.8 µM;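 active means activation above the mean over all tested compounds plus 3 SD, cut at about 0.9% in these data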;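 further: 0% = DMSO-only wells and 100% = 3 µM delta7-dafachronic acid wells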
DAX1 inh-2 – inhibitors of DAX1 repression of SF-1 activated StAR promoter; HEK293T StAR-luciferase reporter, SF-1/DAX-1 repression relief; inhibition, % at 6.8 µM; actives 1.1% (n = 370,000); AID 652010;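 active means inhibition above the mean over all tested compounds plus 3 SD, cut at about 3.6% in these data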;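 further: 0% = DAX-1 cells with DMSO and 100% = cells lacking DAX-1 with DMSO; higher inhibition means more luminescence from relief of DAX-1 repression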
LXRb hcDAF ctr – LXR-beta agonism as hcDAF-12 counter-screen; 3,400 tested, under 10 active; shares compounds with hcDAF-12 act; activation, % at 6.8 µM; HEK293 Gal4-LXR tk-luc reporter, luminescence, 24 h; normalized: DMSO 0%, positive control 100%; AID 743027;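 active means mean percent activation of the reporter above a cutoff set as the average over tested compounds plus their standard deviation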
Target sequence (P55055 whole entry, looked up, the tested form may be a part): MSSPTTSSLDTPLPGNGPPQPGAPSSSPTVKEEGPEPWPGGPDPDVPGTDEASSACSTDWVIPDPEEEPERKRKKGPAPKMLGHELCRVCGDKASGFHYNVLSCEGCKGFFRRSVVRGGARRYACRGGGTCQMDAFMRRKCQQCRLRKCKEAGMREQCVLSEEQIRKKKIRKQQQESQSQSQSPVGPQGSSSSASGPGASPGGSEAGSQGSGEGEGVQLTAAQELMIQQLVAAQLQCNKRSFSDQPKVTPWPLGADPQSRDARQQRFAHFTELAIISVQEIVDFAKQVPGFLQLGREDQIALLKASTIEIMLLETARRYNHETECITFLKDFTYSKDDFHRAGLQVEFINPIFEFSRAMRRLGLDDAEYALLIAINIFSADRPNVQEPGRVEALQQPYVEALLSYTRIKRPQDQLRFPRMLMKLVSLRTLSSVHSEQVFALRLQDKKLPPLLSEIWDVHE
hcDAF12 ag – hcDAF-12 agonism, confirmation assay; shares compounds with hcDAF-12 act; HEK293 hcDAF-12 lit1-tk-luc reporter, luminescence; % of Δ7-dafachronic acid response; activation, % at 6.8 µM; actives 61% (n = 3,400);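 active means mean activation across triplicate tests above the threshold derived from the earlier primary screen, cut at about 5.5% in these data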;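 further: 0% = DMSO only wells and 100% = 3 µM Δ7-dafachronic acid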
Active calls of the source: *; nt = not tested or not shown. Hits are enriched below; roughly 5.7% of the tested compounds scored in any of these assays.

SMILES | hcDAF-12 act | AHR act | DAX1 inh-1 | hgDAF12 agonist | ssDAF-12 act | DAX1 inh-2 | LXRb hcDAF ctr | hcDAF12 ag
CCC1CCCCN1CCCNC(=O)Cn1c2ccccc2c2nc(=O)cc(C)n21 (configuration not stated) | 8.2* | 15 | 0 | 2 | 0 | 1 | 0 | 6.7*
COc1ccc(C(c2c(NC(=O)c3ccco3)sc(C)c2C)N2CCOCC2)cc1 (configuration not stated) | -3 | nt | 1 | -9 | -2 | -5 | nt | nt
Cc1ccc(C=Nc2cc([N+](=O)[O-])ccc2C)s1 | 6.9* | 10 | 0 | 4 | 0 | 0 | 0 | 1
Cc1nnc(SCC(=O)NC2CCC(C)CC2)s1 (configuration not stated) | 0 | 1 | 0 | 0 | -1 | 0 | nt | nt
O=C(N=C1SC2CS(=O)(=O)CC2N1Cc1ccccc1)C1CCCCC1 (configuration not stated) | 0 | -2 | 0 | -2 | -1 | 0 | nt | nt
Cc1cnc(C(=O)OCC(=O)Nc2cc(Cl)ccc2C#N)cn1 | 6.6* | 39 | 1 | 3 | 0 | -1 | 0 | 4
Cn1c(=NN=Cc2ccccc2OCCO)sc2ccccc21 | 7.8* | nt | 2 | 9 | 1.7* | 3 | 0 | 7.9*
O=C(Nc1nccs1)C1Cc2ccccc2CN1S(=O)(=O)c1ccc(F)cc1 (configuration not stated) | 11* | 64* | 1 | 12* | 1 | 3 | 1 | 7.7*
Cc1ccc(S(=O)(=O)Nc2c(C)n(C)n(-c3ccccc3)c2=O)cc1C(=O)NCc1ccco1 | -1 | nt | 1 | -2 | -1 | 0 | nt | nt
O=C(Cc1ccc(O)cc1)NC1CCCCCC1 | 6.8* | 6 | 0 | 8 | 0 | 1 | 0 | 4
O=C(N/N=C\c1c[nH]c2ccccc12)c1ccc(O)cc1 | 9.7* | nt | 2 | 9 | 1.4* | 0 | 0 | 5
O=C(OCC(=O)c1c[nH]c2ccccc12)c1cc2ccccc2cc1O | 8.0* | 25 | -1 | 1 | -1 | 0 | 0 | 4
CSc1ccc(CNC(=O)Cc2ccc(NC(=O)C3=C(C)OCCS3)cc2)cc1 | 7.1* | 3 | -1 | 8 | 0 | -2 | 1 | 6.5*
COc1ccc(Cl)cc1C(=O)Nc1ccc2c(c1)OCCO2 | 8.6* | nt | 8.4* | 10 | 3.0* | 2 | 1 | 12*
O=C(NCCNCc1ccccc1)c1ccco1 | 3 | nt | 0 | 6 | 0 | 3 | nt | nt
O=C1OCC/C1=C\c1ccc2c(c1)OCO2 | 1 | 10 | 1 | 2 | -1 | -1 | nt | nt
COC(=O)N(NC(=O)C(O)(c1ccccc1)c1ccccc1)c1ccc(C)cc1 | -2 | 31 | 0 | -2 | -1 | -1 | nt | nt
CCOC(=O)C1CCCN(C(=O)Cc2c(C(=O)O)[nH]c3ccccc23)C1 (configuration not stated) | 6.8* | 3 | 1 | 0 | 0 | 0 | 0 | 3
CCc1ccccc1NC(=O)c1onc(C)c1Cl | 9.4* | 6 | 0 | 2 | 0 | 1 | 0 | 2
C=CCc1cccc(CNc2ccc(S(=O)(=O)Nc3nccnc3OC)cc2)c1O | 0 | 2 | -1 | 0 | -1 | 0 | nt | nt
CCOc1ccc(C(=O)NCC(=O)NCCCSc2ccccc2)cc1OCC | -1 | 11 | 1 | 0 | 0 | -1 | nt | nt
O=C1c2cccc(NCCNCCO)c2C(=O)c2cccc(NCCNCCO)c21 | 8.9* | nt | -1 | -1 | 1 | -6 | 2 | 14*
COc1ccc(C2c3[nH]c4ccccc4c3CCN2C(=O)c2ccc(=O)n(C)n2)c(F)c1 (configuration not stated) | 6.9* | 28 | 1 | 8 | 0 | 0 | 0 | 5
COc1cccc(NC(=O)c2cc3ccccc3cc2OC)c1 | 8.4* | 7 | 4 | 10 | 0 | 1 | 1 | 9.3*
COCC(C)NC(=O)c1oc2c(c1C)C1(CCC2)SCCS1 (configuration not stated) | -2 | 11 | -1 | 0 | -2 | 0 | nt | nt
SMILES | hcDAF-12 act | AHR act | DAX1 inh-1 | hgDAF12 agonist | ssDAF-12 act | DAX1 inh-2 | LXRb hcDAF ctr | hcDAF12 ag
CC(C)C[C@@H](CN1C(=O)C(=O)NC[C@@H]1CC(C)C)NC(=O)Cc1ccccc1 | -1 | -2 | 0 | 0 | -1 | 0 | nt | nt
O=C(/C=C\Nc1cccc(F)c1)c1cccs1 | 9.8* | 37 | 3 | 8 | 1.5* | 3.6* | 2 | 18*
CC(=O)NCCC(=O)N1CCc2c([nH]c3ccccc23)C1c1cccc(C)c1 (configuration not stated) | 7.1* | 25 | 1 | 9 | 0 | 0 | 0 | 7.6*
Fc1cccc(-c2nnn3c2nc(Cl)c2ccccc23)c1 | 8.3* | nt | 4 | 12* | 1 | 1 | 0 | 6.4*
O=C(CSc1nc2c([nH]c3ccccc32)c(=O)n1-c1ccccc1)NCC1CCCO1 (configuration not stated) | -1 | 26 | -1 | 1 | -1 | 0 | nt | nt
NC(=O)SCC(=O)Nc1ccc(Cl)cc1 | -1 | 17 | 1 | 0 | -1 | 0 | nt | nt
Cc1cc(-c2nn3c(-c4ccccc4)nnc3s2)c2ccccc2n1 | -4 | 10 | -1 | -5 | -2 | -2 | nt | nt
Cc1ccc(Cl)c2c(N=Nc3ccccc3)c(O)[nH]c12 | 7.7* | nt | 6.3* | 6 | 0.9* | 1 | 1 | 10*
CCOc1cccc(CNn2cnnc2)c1OCc1ccccc1 | -1 | 3 | 0 | -3 | -1 | -1 | nt | nt
CC(C)C(C(=O)Nc1ccccc1F)N1C(=O)c2ccccc2C1=O (configuration not stated) | 8.0* | 8 | 1 | 5 | 2.1* | 0 | 0 | 5
CCNC(=S)Nc1ccc(OCc2nc3ccccc3s2)cc1 | 7.8* | 44 | 4 | 10 | 1.2* | 1 | 1 | 8.2*
O=C1CCCN1CCCNCC(=O)N1c2ccccc2Sc2ccccc21 | -1 | -6 | 1 | -2 | -1 | -1 | nt | nt
Cc1ccc(CNC(=O)c2cc(=O)c3cc(C)ccc3o2)cc1 | 1 | 3 | 1 | -2 | -1 | 0 | nt | nt
